# Measurements published in PubChem BioAssay AID1578 (Sanford-Burnham Center for Chemical Genomics, 2009).
# About 3,000 (1%) of roughly 290,000 compounds were called active. Many of the other results were omitted from the sample, so actives are more common in it than they were. A number with no mark means an inactive call. Rule as the data show it: active = inhibition mostly above about 36% (no sharp cut-off); inactive = mostly below about 34%.
# Assay: NOD1 signaling inhibitors, primary screen, cell-based, luminescence, uHTS (AID 1578);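 also: HEK-293T reporter cells stimulated with the NOD1 agonist gamma-tri-DAP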
# Details: NOD1-driven NF-kB luciferase reporter cells, at 4 µM, hits give high values
row,SMILES,inhibition
1,CC(=O)/C(C#N)=C1\NC(=O)C(Cc2ccc(C)c(Cl)c2)S1 (stereo not given),26.5%
2,O=C(O)c1ccc(-n2cc(-c3cc4ccccc4oc3=O)[nH]c2=S)cc1,-7.2%
3,CC(=O)c1c(O)ccc2c(-c3ccccc3)cc(=O)oc12,13.4%
4,ON1C(c2ccc(Cl)cc2Cl)N(O)[C@H]2CCCC[C@H]21 (stereo not given in full),-8.4%
5,COc1ccc(N2C(=O)c3ccccc3NC2c2cccnc2)cc1 (stereo not given),-14.4%
6,CCOC(=O)C1=C(CSc2nc3ccccc3s2)NC(=O)NC1c1ccc(OC)cc1 (stereo not given),67.5% (active)
7,Cc1cc(Cl)ccc1C(=O)C1CCCN(C(=O)c2cnn(C(C)C)c2)C1 (stereo not given),-17.9%
8,Cc1ccc2nc(N3CCN(S(=O)(=O)c4ccc(C)c(Cl)c4)CC3)c(C#N)cc2c1,-0.6%
9,Cc1ccc(CCNC(=O)C23C[C@H]4C[C@@H](C2)CC(n2nnc(C)n2)(C4)C3)cc1,-3.3%
10,COCC1CCN(C(=O)c2cc(COc3ccc(OC)c4ccccc34)on2)C1 (stereo not given),-73.2%
11,COc1ccc(CCNC(=O)c2ccc3c(c2)N(Cc2ccc(C)cc2)CCS3)cc1OC,8.4%
12,Cc1sc2nc(NCCO)[nH]c(=O)c2c1C,-16%
13,Cc1nc(N2CCN(c3ccccn3)CC2)c2c(C)c(C(=O)Nc3c(F)cc(F)cc3Br)sc2n1,-28.6%
14,O=C(CN1CCN(S(=O)(=O)c2ccc(Cl)cc2)CC1)c1ccc(O)c(O)c1,-30.9%
15,CCOc1ncccc1C(=O)Nc1cccc(-c2nnc3n2CCCCC3)c1,-22.1%
16,O=C1C=C(NC2=CC3OC(c4ccccc4)OCC3OC2=O)CCC1 (stereo not given),-24.3%
17,Cc1ccc(C)c(NC(=O)COC(=O)c2cccc3c2C(=O)c2ccccc2C3=O)c1,16.2%
18,CCCn1c(SCC(=O)Nc2nonc2C)nnc1-c1ccoc1C,-22.4%
19,Fc1ccc(/C=N/NC(=S)Nc2ccc(Cl)cc2Cl)cc1,8.9%
20,Cc1ccc(OCC(=O)NCCN2CCOCC2)cc1C,-3.4%
21,COc1ccc(CC(=O)NC2CCN(Cc3nnnn3C(C)(C)C)CC2)cc1OC,-12.7%
22,CN(C)C=NC(=O)c1cc(C(=O)c2ccc(Cl)cc2)c[nH]1,38.4%
23,CCc1ccc(NC(=O)COc2cccc(-n3cnnn3)c2)cc1,4.3%
24,COc1ccc(CC(=O)Nc2c3c(nn2C(C)(C)C)CS(=O)C3)cc1 (stereo not given),-19.6%

row,SMILES,inhibition
1,CCOC(=O)C1=C(c2ccccc2)N=C2SCC(=O)N2C1c1ccc(OCC)c(OCC)c1 (stereo not given),-4%
2,O=Cc1c(C(=O)O)n(CC(=O)O)c2ccccc12,-37%
3,Cc1cccc2c(=O)cc(C(F)(F)F)[nH]c12,1.3%
4,CC(C)(C)c1ccc(NC(=O)COc2ccc(-n3ccnc3)cc2)cc1,74.6% (active)
5,O=C(CN1CC[n+]2c(-c3cccs3)csc21)c1ccc(Br)cc1,5%
6,CCc1ccc(-c2cc(C)no2)cc1S(=O)(=O)N1CCN(c2ccc(F)cc2)CC1,5.8%
7,CCOC(=O)CC1C(=O)NCCN1c1nc2ccc(C)cn2c(=O)c1/C=C1\SC(=S)N(C(C)CC)C1=O (stereo not given),20.6%
8,O=C(NCc1cn2ccccc2n1)c1ccccc1,-22.2%
9,N#C/C(=C\C=C\c1ccccc1[N+](=O)[O-])C(=O)NCc1ccccc1,97.3% (active)
10,CCCNC(=O)c1onc(CSc2nc3ccccc3[nH]2)c1C(=O)NCCC,11.1%
11,OCCNCCCCOc1cccc(Br)c1,75.8% (active)
12,COc1ccc(OC/C(O)=C(\C#N)c2nc3ccccc3[nH]2)cc1,-23.4%
13,Cc1cc(C)c(S(=O)(=O)c2ccccc2)c(N2CCOCC2)n1,-15.6%
14,COc1cc(OC)cc(C(=O)N2CCC3(CC2)NCCc2[nH]cnc23)c1,-20.2%
15,CCc1nnc(NC(=O)c2ccc(NC(=O)C(C)C)cc2)s1,-39.9%
16,CCOc1ccc2c(c1)C(C)=CC(C)(C)N2S(=O)(=O)c1ccc(C)cc1,-31.4%
17,CN(C)N(C)C(=O)C(O)(c1ccccc1)c1ccccc1,-18.6%
18,Nc1nonc1-n1nnc(C(=O)N/N=C/c2ccccn2)c1CNc1ccccc1,-11.6%
19,CCN(CC)c1ccc(N=Cc2ccc([N+](=O)[O-])o2)cc1,-31.4%
20,CC(C)(C)c1nc(CN2CCCCC2)cc(CN2CCCCC2)c1O,-2.5%
21,CC1CN(Cc2c(O)ccc3c(=O)c(-c4ccccc4)coc23)CC(C)O1 (stereo not given),-13.3%
22,COc1cc(/C=C(/C#N)c2nc(-c3cc4ccccc4oc3=O)cs2)cc([N+](=O)[O-])c1O,6.6%
23,CC(NC(=O)Cn1ncc(Cl)c(Cl)c1=O)C12CC3CC(CC(C3)C1)C2 (stereo not given),87% (active)
24,COc1ccc(/C=C/C(=O)Nc2cc(C)nn2-c2nc3ccccc3[nH]2)cc1,17.4%

row,SMILES,inhibition
1,CCOc1ccc(/C=N/NC(=O)c2ccc(CSc3nc4ccccc4[nH]3)cc2)cc1,66.9% (active)
2,CS(=O)(=O)c1cnc(-c2ccccc2)nc1-c1ccccc1Cl,23.1%
3,CC(=O)Oc1c(I)cc(I)cc1C(=O)Nc1ccc(Cl)cc1,85.8% (active)
4,COC(=O)C(Cc1ccccc1)NC(=O)CC(C)CC(=O)Nc1ccc(C)cc1 (stereo not given),-13.8%
5,Cc1cc(C(=O)CSc2nnc(-c3ccco3)o2)c(C)n1CC1COc2ccccc2O1 (stereo not given),43.4%
6,COc1ccc2c(c1)c(CC(=O)Nc1ccc(C)cc1)c(C)n2C(=O)c1ccc(Cl)cc1,24.5%
7,C=CCN(CC=C)C(=O)c1cccc(OC2CCN(S(=O)(=O)N(C)C)CC2)c1,8.4%
8,C=CCn1cc(C(=O)OCC)c(=O)c2cc(F)c(F)cc21,2.3%
9,CC(C)C[C@H](NC(=O)c1nc[nH]c1C(=O)NCc1ccccc1)C(=O)OC(C)(C)C,-11.1%
10,Oc1ccc(/C=N\Nc2nncc(-c3ccccc3)n2)cc1,59.3% (active)
11,Cc1ccc(-c2nc3ccccc3n3nnnc23)cc1,-53.8%
12,COCc1cc(C)nc(N2CCCCC2)c1C#N,-7.1%
13,O=C1/C(=C\c2cc(Br)cc(Br)c2O)SC(=S)N1Cc1ccccc1,73.3% (active)
14,O=C(c1ccc(S(=O)(=O)Cc2ccccc2Cl)c([N+](=O)[O-])c1)N1CCOCC1,13.5%
15,CCOC(=O)CC1C(=O)NCCN1c1nc2c(C)cccn2c(=O)c1/C=C1\SC(=S)N(CC(C)C)C1=O (stereo not given),32% (active)
16,CN(Cc1ccccc1)C(=O)c1ccccc1NC(=O)c1ccccc1,-20.6%
17,N#CC1=C(S)N(c2ccccc2)C(c2ccco2)NC1=O (stereo not given),68.4% (active)
18,COc1ccc2cc3cc(C(=O)NCCC(C)C)oc3nc2c1,-9.5%
19,COc1nc(N/N=C/c2ccc(C)cc2)nc(N2CCCCC2)n1,-27.3%
20,Clc1ccc(CSc2nnc(-c3ccc4c(c3)OCO4)o2)cc1,-7.9%
21,O=C1N(c2ccccc2)C[C@@H]2C[C@@H](c3cccc4c3OCO4)N3CCC[C@@]123,-27.6%
22,COc1ccc2[nH]cc(/C=N/NS(=O)(=O)c3ccc(C)cc3)c2c1,44% (active)
23,O=C1/C(=C/c2cccs2)COc2ccccc21,-19%
24,Cc1ccc(C(C)C)c(OCC(O)CN2CC(C)OC(C)C2)c1 (stereo not given),5.4%

row,SMILES,inhibition
1,O=C1NC(=S)S/C1=C\c1ccc(SCc2ccco2)o1,-10.8%
2,CCOC(=O)c1cccc(NC(=O)/C=C/c2ccc3c(c2)OCO3)c1,98% (active)
3,COC(=O)CN1C(=S)N(Cc2ccccc2)C(=O)C1CC(=O)Nc1ccc(Br)cc1 (stereo not given),28.8%
4,O=C(NCCc1c[nH]c2ccccc12)c1ccc([N+](=O)[O-])cc1,-37.7%
5,O=C(COC(=O)c1cccc(O)c1)NCc1ccc2c(c1)OCO2,-14.3%
6,C=C(C)Cc1c(C)c(C#N)c2[nH]c3ccccc3n2c1=O,19.2%
7,COc1ccc(-c2cc(C(=O)N/N=C(\C)c3ccco3)c3ccccc3n2)c(OC)c1,-42.5%
8,O=C(N/N=C/c1cccs1)c1cc(-c2ccncc2)nc2ccccc12,4.8%
9,Cc1cccnc1NC(=O)c1cccc(S(=O)(=O)N2CCCc3ccccc32)c1,-13%
10,CC(=O)NCc1ccc(C(=O)CCl)s1,88.3% (active)
11,CC1CN(C(=O)CCNC(=O)c2ccc(Cl)cc2)CC(C)O1 (stereo not given),-15.6%
12,CC(C)(C)c1ccc(C(=O)Nc2ccc(Oc3cccnc3)nc2)cc1,29%
13,COCC(=O)OCn1nnc2ccccc2c1=O,3.6%
14,C=CCc1ccc(O)c(-c2ccc(O)c(CC=C)c2)c1,-6.9%
15,CCCNC(=S)NC1CC2CCC(C1)N2Cc1ccccc1 (stereo not given),0.5%
16,C=CCOc1ccccc1C(=O)/C=C1/C(=O)Nc2ccccc21,37.3% (active)
17,O=C(Cc1ccccc1)NCc1ccc(-n2cccc2)cc1,48.6% (active)
18,CN1CCN(CC2(O)CCN(S(=O)(=O)c3ccc(Cl)cc3)CC2)CC1,-21.7%
19,CN(C)S(=O)(=O)N1CCC(Oc2ccc(C(=O)NC3CCCCC3)cc2)CC1,-24.9%
20,Cc1c(C(=O)NN2CCOCC2)oc2c1ccc1ccccc12,-35.1%
21,CC1=Nc2ccccc2/C1=C\c1sc(Nc2ccc(C)cc2)nc1O,1.1%
22,CC1=C(C(=O)OCc2ccccc2)C(c2cccc([N+](=O)[O-])c2)NC(=O)N1 (stereo not given),13.3%
23,CC1=CC(C)(C)Nc2ccc(OC(=O)CN3C(=O)c4ccccc4C3=O)cc21,21.8%
